Test results published in PubChem BioAssay AID488890 (Southern Research Specialized Biocontainment Screening …, 2010).
About 1,300 (0.41%) of roughly 320,000 compounds were called active. Roughly 3% stayed inconclusive and do not appear here. The rule behind the calls is not given here. Only a sample is shown. Results with a measured potency or affinity are listed apart.

test: growth inhibition of non-replicating M. tuberculosis (AID 488890); settings: Mycobacterium tuberculosis non-replicating, at 25 µM, stronger effect = higher value;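 note: plate controls were DMSO cells for no effect and high antibiotic wells for full effect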

SMILES	inhibition [%]
COc1ccc(S(=O)(=O)N2CCN(c3ccc4nnc(-c5ccc(F)cc5)n4n3)CC2)cc1	24
CNC[C@H]1Oc2c(NS(=O)(=O)c3ccccc3)cccc2C(=O)N([C@H](C)CO)C[C@@H]1C	-8.41
CN(C(=O)CN1C(=O)S/C(=C\c2ccc(F)cc2)C1=O)C1CCS(=O)(=O)C1 (configuration not stated)	-4.74
COc1ccccc1CNC(=O)COc1ccccc1C	10
Cc1occc1C(=O)N=Nc1c(O)[nH]c2ccc(Br)cc12	-11.3
N=C(N)N=Nc1c(O)[nH]c2ccc(Br)cc12	46
O=C(Nc1ccc(Br)c(Br)c1)C1CCCO1 (configuration not stated)	40.5
O=[N+]([O-])c1ccc(N2CCN(c3ccc(F)cc3)CC2)cc1	24.2
O=[N+]([O-])c1ccc(CN2CCN(c3ccc([N+](=O)[O-])cc3)CC2)cc1	73.8
Clc1ccc(N2CCN(Cc3ccc(Br)o3)CC2)cc1	75.9
Clc1ccc(N2CCN(Cc3ccco3)CC2)cc1	69.8
O=[N+]([O-])c1ccc(N2CCN(Cc3ccc(Br)o3)CC2)cc1	78.8
O=[N+]([O-])c1ccccc1-c1ccc(CN2CCN(c3ccccc3)CC2)o1	36.3
O=[N+]([O-])c1cccc(-c2ccc(CN3CCN(c4ccccc4)CC3)o2)c1	36.7
O=[N+]([O-])c1cc2c(cc1CN1CCN(c3ccc(F)cc3)CC1)OCO2	12.8
Cc1cc(C)cc(NC(=O)Cn2c(=O)oc3cc(S(=O)(=O)N4CC(C)CC(C)C4)ccc32)c1 (configuration not stated)	12.4
COc1ccc(N/C(=N\c2nc(C)cc(C)n2)NC(C)=O)cc1OC	-5.13
COC(/C=C/Nc1ccc(C)c(C)c1)=C(C#N)C#N	-13.9
COc1cccc(CNCC(O)(c2ccc(Cl)cc2)c2ccc(Cl)cc2)c1	31.2
Cc1ccc(C(=O)N(Cc2ccccc2)C(C)(C)C)cc1C	14
CC(=O)Nc1ccc(NC(=O)CSc2nnc(-c3ccc4c(c3)OCO4)o2)cc1	14.8
CCCC(c1nnnn1CCc1ccccc1)N1CCC(C(N)=O)CC1 (configuration not stated)	8.84
O=C(N/N=C/c1cccnc1)c1cccc(NC(=O)c2ccccc2Cl)c1	-2.18

SMILES	inhibition [%]
CCN(C(=O)c1c(-c2ccccc2)noc1C)c1ccccc1	-7.88
COc1ccc(CC(=O)Nc2cc(C)on2)cc1OC	-12.5
COc1ccc(C(=O)Nc2cc(C(=O)O)cc(C(=O)O)c2)cc1Cl	1.97
Cc1sc(NC(=O)C2CC=CCC2C(=O)O)c(C(=O)OC(C)C)c1C (configuration not stated)	24.5
CC(C)Cn1c(=O)c(C(=O)Nc2cnccn2)c(O)c2ccccc21	-0.18
CCn1c(=O)c(C(=O)Nc2ccccc2)c(O)c2ccccc21	23
C=CCn1c(=O)c(C(=O)Nc2ccc(C)cc2)c(O)c2ccccc21	-32
C=CCn1c(=O)c(C(=O)Nc2ncccc2O)c(O)c2ccccc21	27.2
C/C(=N\OCC(=O)OCC(=O)Nc1cc(S(C)(=O)=O)ccc1Cl)c1ccc2c(c1)OCO2	7.45
Cc1ccccc1NC(=O)c1ccc(Cl)c(NC(=O)c2cccnc2)c1	-8.32
C[C@H](NC(=O)OC(C)(C)C)c1nnc(SCC(=O)Nc2cccc(Cl)c2)o1	16.3
O=C(COc1ccccc1)N=C1SC2CS(=O)(=O)CC2N1c1cccc(F)c1 (configuration not stated)	1.19
CC(C)Oc1ccc2c(=O)c(-c3ccccc3)coc2c1	22.2
Cc1oc2cc(OC(C)C(=O)O)ccc2c(=O)c1Oc1ccccc1 (configuration not stated)	-10.2
CCOc1ccc2c(=O)c(Oc3ccccc3)c(C)oc2c1	57
CCc1c(C)c2ccc(OCC(N)=O)cc2oc1=O	10.3
CCCOc1ccc2c(C)c(CC(=O)OC)c(=O)oc2c1	3.51
CCN(CC)C(=O)Oc1ccc2c(=O)c(-c3ccccc3)coc2c1	62.3
COc1ccc2c(=O)c(-c3ccccc3)coc2c1	12.5
CC(=O)Oc1ccc2c(=O)c(-c3ccccc3)coc2c1	15.7
CCN(CC)C(=O)CN(c1ccc(Cl)cc1)S(=O)(=O)c1ccccc1	3.57
NS(=O)(=O)c1ccc(NC(=O)c2cccc(Cl)c2)cc1	-6.52
Cc1ccc(SCCC(=O)Nc2ccccc2C(=O)NC2CCCCC2)cc1	-25.9

SMILES	inhibition [%]
Cc1cc(C)c(NC(=O)CN(C)S(=O)(=O)c2ccc3c(c2)n(C)c(=O)c(=O)n3C)c(C)c1	-2.46
C=CCN1CC(O)=C(c2ccccc2)C1=N	-5.76
CN(C)C(=O)CSc1nnc(-c2cccnc2)n1-c1ccccc1	-19.8
Cc1ccc2ncnc(Nc3ccc(C)c(C)c3)c2c1	17.8
NC(=O)CSc1nnc(-c2ccncc2)o1	1.06
Cc1ccc(-c2nnc(COC(=O)c3ccco3)o2)cc1	60.2
O=C(OCc1nnc(-c2ccccc2)o1)c1ccco1	76.9
COc1ccc(-c2nnc(SCC(=O)c3cccs3)o2)cc1	63.8
CC(=NNC(=O)CSc1nc2ccccc2o1)c1ccco1	13.5
O=C(OCC#CCSc1nnc(-c2cccc3ccccc23)o1)c1cc2ccccc2o1	71.3
O=C(CSc1nc2ccccc2o1)N1CCN(C(=O)c2ccco2)CC1	7.29
O=C(COC(=O)c1ccco1)Nc1nnc(-c2ccccc2)o1	4.16
N#Cc1ccc(-c2ccc(F)cc2)nc1Oc1ccccc1	2.75
Cc1onc(-c2c(Cl)cccc2Cl)c1C(=O)NNc1ccccc1	77.8
CCC(CC)c1nnc(NC(=O)CS(=O)(=O)c2ccccc2)s1	-1.72
COCCOC(=O)c1c(NC(=O)CN2CCCc3ccccc32)sc(C(N)=O)c1C	22.6
COc1ccc(N(CC(=O)NC2CCCC2)C(=O)c2ccc(N3CCCCC3)nc2)cc1	11
CC(C)c1nnc(NC(=O)c2cc3ccccc3o2)s1	-9.61
COCc1nnc(NC(=O)c2cc3ccccc3o2)s1	8.81
O=C(NNC(=O)c1cc2cc(Br)ccc2oc1=O)c1ccc(O)cc1O	23.6
Cc1nnc(NC(=O)c2cc3ccccc3o2)s1	16.8
CCCc1nnc(NC(=O)c2cc3ccccc3o2)s1	16.7
Cc1cccnc1NC(=O)c1cc2ccccc2oc1=O	66.8

SMILES	inhibition [%]
c1cc2c3c(cccc3c1)NC(c1ccc3c(c1)OCO3)N2	12.1
CC1(C)Cc2c(c(-c3ccccc3)nc(N3CCOCC3)c2C(N)=O)CO1	0.34
CCCOc1ccc(-c2c(C(=O)N/N=C/c3ccc(OCC)cc3)nnn2-c2nonc2N)cc1	8.95
COc1ccc(NC(=O)CSc2ccc3nnc(-c4ccccn4)n3n2)cc1OC	-12
Cc1nn(C)cc1CN1CCC(CO)(CCOc2ccccc2)CC1	-0.6
COc1ccc2[nH]c(CN3CCC(CO)(CCOc4ccccc4)CC3)c(C)c2c1	48.7
COc1ccc(OC)c(C(=O)NC2CCSc3ccccc32)c1 (configuration not stated)	3.7
O=C(Nc1cccc(NC(=O)C2CC3CCCC(C2)C3=O)n1)C1CC2CCCC(C1)C2=O (configuration not stated)	28.2
Cc1cc(Cl)ccc1N=c1ssnc1Cl	19.9
Cc1ccc(N=c2ssnc2Cl)cc1	77.3
Cn1nc(C(=O)NCc2cccs2)c2ccccc2c1=O	40.9
Cc1c(C(=O)O)sc2ncn(C)c(=O)c12	-3.22
COC(=O)c1sc2ncn(-n3c(C)ccc3C)c(=O)c2c1C	5.25
COc1cccc(NS(=O)(=O)c2nc3nc(C)cc(C)n3n2)c1	-24.1
Cc1cc(C)n2nc(S(=O)(=O)NC(C)(C)C)nc2n1	-0.21
COc1ccc(OCC(=O)N(C)CC2COc3ccccc3O2)cc1 (configuration not stated)	27.1
COCc1nnc(NC(=O)c2cccc(NC(=O)C(C)C)c2)s1	-15.2
Cc1ccc(C(=O)N/C(=C\c2cccc([N+](=O)[O-])c2)C(=O)NC(Cc2ccccc2)C(=O)O)cc1 (configuration not stated)	4.43
CC(=O)Nc1ccc(N/C(N)=N/c2nc(C)cc(C)n2)cc1	-1.18
Cc1ccc(N/C(N)=N/c2nc(C)cc(C)n2)cc1	7.73
CC(C)(C)c1ccc(C(=O)NNC(=O)c2ccc(Cl)cc2)cc1	-14.5
CC(C)(C)NC(=O)C(=O)NNC(=O)c1ccccc1	10.8
O=C(CCC(=O)c1ccc(Br)cc1)Nc1cccnc1	40.4

SMILES	inhibition [%]
CCN(CC(=O)NC(C)C)C(=O)[C@@H](NC(=O)c1ccco1)C(C)C	-7.65
CCCC(O)(CCC)C(=O)NNc1ccccc1	23.3
CCCCC(O)(CCCC)C(=O)NNc1ccccc1	36.2
Cc1ccc(-c2nnc(SCC(=O)NCC3CCCO3)n2C)cc1 (configuration not stated)	-16.4
O=C(Nc1nnc(-c2ccc(Cl)cc2)o1)Nc1ccccc1Cl	-7.45
CC(C)(C)C(=O)Nc1nnc(-c2ccncc2)o1	1.94
NC(=O)c1oc2ccccc2c1NC(=O)c1nc2ccccc2s1	5.47
Cc1ccnc2nc(C(=O)Nc3nnc(-c4ccc(Cl)cc4)o3)nn12	2.05
Cc1ccccc1C(=O)Nc1nnc(-c2ccncc2)o1	30.5
O=C(Nc1nnc(-c2ccc(Cl)cc2)o1)NC1CCCCC1	-11.6
O=C(Nc1nnc(-c2ccc(Cl)cc2)o1)Nc1ccccc1F	11.3
O=C(Nc1nnc(-c2ccc(Cl)cc2)o1)c1ccc(N2C(=O)CCC2=O)cc1	-7.34
COCCN(C(=O)CSc1nc2ccccc2o1)c1c(N)n(Cc2ccccc2)c(=O)[nH]c1=O	10.9
Cc1ccc(NC(=O)CCCCCCCCCCC2COCCO2)c(C)c1 (configuration not stated)	-9.85
CN(C(=O)COC(=O)c1ccc(Br)c(S(=O)(=O)N2CCOCC2)c1)C1CCCCC1	11.1
Cc1cc(-c2nnco2)c(C)n1-c1ccccc1	11.1
O=C1NC2(CCCCCC2)C(=O)N1Cc1ccc([N+](=O)[O-])cc1	-2
O=C1C(=O)N(CCN2CCOCC2)C(c2ccccc2F)/C1=C(\O)c1ccc(S(=O)(=O)N2CCOCC2)cc1 (configuration not stated)	2.92
O=C(COc1ccccc1)N/N=C/c1sc(=O)n(Cc2cccc(C(=O)O)c2)c1Cl	-0.36
CC[C@H](C)C(C(=O)N1CCN(C(=O)OC(C)(C)C)CC1)n1cc(C(CC(C)C)NC(=O)OC(C)(C)C)nn1 (some centres not stated)	10.5
